Pf Dd2 growth – blocks growth of Plasmodium falciparum Dd2 parasites; 94,000 tested, 2.3% active; P. falciparum Dd2 growth, SYBR Green, 72 h; stronger effect = lower value; AID 1159554; activity change, % at 10 µM; in the data active means activity change below about -80%; inconclusive means no clear call, values can overlap the other calls
C diff growth – blocks growth of Clostridium difficile | Clostridium difficile clinical isolate growth, OD600, 24 h; stronger effect = lower value | AID 1259249 | growth activity, negative = inhibition, % at 16 µg/mL (by protocol) | 86,000 tested, 0.25% active;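 active means mean growth activity at or below -80% and every replicate also at or below -80%; inconclusive means mean at or below -80% but some replicate above -80%; inactive means mean growth activity above -80%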;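 further: 0% = DMSO wells and -100% = levofloxacin 16 µg/mL wells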
An asterisk follows results filed as active; ? = inconclusive; . = no result shown; ! = not active in a repeat. Hits are enriched below; roughly 2.3% of the tested compounds scored in any of these assays.

SMILES	Pf Dd2 growth	C diff growth
C[C@@H]1CN([C@H](C)CO)C(=O)c2cc(NS(=O)(=O)c3ccc(Cl)cc3)ccc2O[C@@H]1CN(C)S(=O)(=O)c1ccc(F)cc1	23	3
CC(C)NC(=O)N(C)C[C@@H]1OCCCC[C@@H](C)Oc2ccc(NC(=O)Nc3ccc4c(c3)OCO4)cc2C(=O)N([C@@H](C)CO)C[C@@H]1C	-3	3
COc1ccc2c3c([nH]c2c1)[C@@H](CO)N(C(=O)C1CCCC1)CC31CN(Cc2nccs2)C1	-4	-1
Fc1cccc(-c2ccc(C3[C@@H]4CN(Cc5cncnc5)C[C@H]3N4)cc2)c1 (stereo partly specified)	-86*!	3
Cc1cccc(S(=O)(=O)N2C[C@@H]3N[C@H](C2)C3c2ccc(-c3cncnc3)cc2)c1 (stereo partly specified)	-28	-3
COc1ccc(C#Cc2ccc3c(c2)O[C@H](CN(C)S(=O)(=O)c2ccccc2F)[C@@H](C)CN([C@H](C)CO)S3(=O)=O)cc1	-87*	3
O=C(C[C@@H]1C=C[C@@H](NC(=O)Cc2ccccn2)[C@@H](CO)O1)NCCc1ccccc1	40	3
COc1ccc(NC(=O)N2CC3(C2)CN(C(=O)C2CCC2)[C@H](CO)c2c3c3ccc(OC)cc3n2C)cc1	-88*	-2
COc1ccc(S(=O)(=O)Nc2ccc3c(c2)CC(=O)N([C@@H](C)CO)C[C@H](C)[C@H](CN(C)S(=O)(=O)c2ccc(C)cc2)O3)cc1	-86*	10
CO[C@H]1CN(C)C(=O)c2cc(NC(=O)Nc3ccccc3Cl)ccc2OC[C@@H](C)NC[C@@H]1C	-15	.
CC(C)(O)C#Cc1ccc([C@H]2[C@H](CO)N3CCCCN(C(=O)c4ccc(F)cc4)C[C@@H]23)cc1	-94*	12
CC(C)CC#Cc1ccc2c(c1)O[C@H](CN(C)C(=O)c1ccccc1)[C@@H](C)CN([C@@H](C)CO)S2(=O)=O	-59	7
CN1c2ccc(C#Cc3cccnc3)cc2[C@H]2[C@H](CCN2C(=O)C2CCCC2)[C@H]1CO	-89*	0
C[C@@H]1CCCCO[C@H](CN(C)C(=O)C2CCCCC2)[C@@H](C)CN([C@@H](C)CO)C(=O)c2cc(NC(=O)c3ccccc3)ccc2O1	-85*	-8
CCCNC(=O)N1CC(=O)N2[C@@H](CO)[C@@H](c3ccc(C#Cc4cccc(OC)c4)cc3)[C@@H]2C1	-79	0
C[C@H]1CN([C@@H](C)CO)C(=O)Cc2cc(NC(=O)Nc3cccc4ccccc34)ccc2O[C@@H]1CN(C)Cc1ccncc1	0	-7
Cc1ccc(S(=O)(=O)N(C)C[C@@H]2OCCCC[C@@H](C)Oc3ccc(NC(=O)c4ccccc4)cc3C(=O)N([C@@H](C)CO)C[C@@H]2C)cc1	-80	.
COCC(=O)Nc1ccc2c(c1)C(=O)N(C)C[C@H](OC)[C@H](C)CN(Cc1cccc(F)c1)[C@@H](C)CO2	-82*	.
COc1ccc(S(=O)(=O)Nc2ccc3c(c2)C(=O)N([C@H](C)CO)C[C@@H](C)[C@H](CN(C)Cc2ccc(C(F)(F)F)cc2)OCCCC[C@H](C)O3)cc1	-71	27
C[C@@H]1CN([C@H](C)CO)C(=O)c2cccc(NC(=O)CCCCCC(=O)Nc3ccccc3N)c2O[C@H]1CN(C)CC1CC1	-75	-4
C[C@H]1CCCCO[C@@H](CN(C)C(=O)C2CCCCC2)[C@@H](C)CN([C@@H](C)CO)C(=O)c2cc(NC(=O)Nc3ccc(C(F)(F)F)cc3)ccc2O1	-89*	1
Cc1ccc(S(=O)(=O)Nc2ccc3c(c2)C(=O)N([C@@H](C)CO)C[C@H](C)[C@@H](CN(C)C(=O)Nc2cccc4ccccc24)OCCCC[C@H](C)O3)cc1	-83*	0
C[C@@H]1CCCCO[C@H](CN(C)CC2CCCCC2)[C@H](C)CN([C@@H](C)CO)C(=O)c2cc(NC(=O)NC3CCCCC3)ccc2O1	-53	.
CC(=O)N1CC2(C1)[C@H](c1ccc(-c3cccc(C#N)c3)cc1)[C@@H](CO)N2CCC(F)(F)F	-27	1
CCCNC(=O)N1C[C@H](O)COC[C@H]2O[C@H](CC(=O)NCCCN3CCOCC3)CC[C@@H]21	14	0
SMILES	Pf Dd2 growth	C diff growth
O=S(=O)(c1ccc(-c2ccccc2)cc1)N1C[C@@H]2N[C@H](C1)C2c1ccc(-c2cncnc2)cc1 (stereo partly specified)	2	5
COc1ccc2c3c(n(C)c2c1)[C@@H](CO)NCC31CCN(Cc2ccccc2Cl)CC1	-88*	9
C[C@@H]1CN([C@@H](C)CO)C(=O)c2cc(NS(C)(=O)=O)ccc2O[C@@H](C)CCCCO[C@@H]1CN(C)Cc1ccccc1	-95*	-4
COc1ccc2c3c(n(C)c2c1)[C@@H](CO)N(C(=O)C1CC1)CC31CCN(C(=O)CN(C)C)CC1	-84*	-4
CCS(=O)(=O)NCC[C@H]1CC[C@H](NS(=O)(=O)c2cccc(F)c2)[C@@H](CO)O1	-7	-8
C[C@@H]1CN([C@H](C)CO)C(=O)Cc2cc(NC(=O)Nc3ccc4c(c3)OCO4)ccc2O[C@@H]1CN(C)C(=O)Nc1ccc(C(F)(F)F)cc1	-2	5
C[C@@H]1CN([C@@H](C)CO)C(=O)c2cc(NC(=O)Nc3ccccc3)ccc2O[C@H]1CN(C)C	9	0
O=C(Nc1ccccc1F)N1CCCCN2[C@H](CO)[C@@H](c3ccc(C#Cc4ccccc4)cc3)[C@@H]2C1	-34	-2
C[C@H](CO)N1C[C@H](C)[C@@H](CN(C)CC2CCCC2)Oc2ncc(C#Cc3ccncc3)cc2C1=O	5	-1
C[C@@H]1CCCCO[C@@H](CN(C)C(=O)C2CCCCC2)[C@H](C)CN([C@H](C)CO)C(=O)c2cc(NC(=O)Nc3cccc4ccccc34)ccc2O1	-41	-5
C[C@H]1CCCCO[C@H](CN(C)S(=O)(=O)c2ccc(F)cc2)[C@@H](C)CN([C@@H](C)CO)C(=O)c2cc(NC(=O)Nc3ccc4c(c3)OCO4)ccc2O1	-76	-1
Cc1noc(C)c1NC(=O)N(C)C[C@@H]1Oc2ccc(NS(=O)(=O)c3cn(C)cn3)cc2CC(=O)N([C@@H](C)CO)C[C@H]1C	40	-5
C[C@@H]1CCCCO[C@H](CN(C)C(=O)CCCN(C)C)[C@H](C)CN([C@@H](C)CO)C(=O)c2cc(NS(=O)(=O)c3cn(C)cn3)ccc2O1	44	2
C[C@H](CO)N1C[C@H](C)[C@@H](CN(C)Cc2cccc(C(=O)O)c2)Oc2cc(C3=CCCC3)ccc2S1(=O)=O	-8	0
COc1ccc(NC(=O)Nc2ccc3c(c2)C(=O)N([C@@H](C)CO)C[C@H](C)[C@@H](CN(C)CC2CCCCC2)OCCCC[C@H](C)O3)cc1	-86*	-4
COc1ccccc1-c1ccc2c(c1)O[C@@H](CN(C)S(=O)(=O)c1ccc(C)cc1)[C@H](C)CN([C@@H](C)CO)S2(=O)=O	-84*	5
CC(C)NC(=O)N[C@@H]1CC[C@@H](CCn2cc(-c3ccc(F)cc3)nn2)O[C@@H]1CO	-8	.
C[C@@H]1CN([C@H](C)CO)C(=O)c2cc(C#CCc3ccccc3)cnc2O[C@@H]1CN(C)CC1CCOCC1	-57	1
C[C@H](CO)N1C[C@H](C)[C@@H](CN(C)C(=O)Nc2cccc3ccccc23)Oc2ccc(NC(=O)Nc3cccc4ccccc34)cc2CC1=O	-89*	1
Cc1ccccc1-c1ccc(C2[C@@H]3CN(Cc4cncnc4)C[C@H]2N3)cc1 (stereo partly specified)	-10	-7
C[C@@H]1CCCCO[C@H](CN(C)C(=O)Cc2ccccc2)[C@@H](C)CN([C@@H](C)CO)C(=O)c2cc(NC(=O)Nc3ccc(C(F)(F)F)cc3)ccc2O1	-87*	-4
Cc1noc(C)c1NC(=O)N[C@H]1CC[C@@H](CC(=O)NCc2ccc(Cl)c(Cl)c2)O[C@H]1CO	18	.

Assay outcomes as filed in PubChem.
